Source: PubChem BioAssay (NCI)
The panel holds about 83,000 compounds, 20% with a hit somewhere; the sample as a whole holds those more often.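 48-hour exposure, single concentration, 96-well plates; percent growth endpoint where 0 means no net growth. Active: below 10.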 Values without a mark were called inactive. The source made the active and inactive calls.

What follows are compounds tested on MDA-MB-468 breast (assay: NCI-60 one-dose screen, 48 h (100 = growth as untreated, 0 = no growth, -100 = all killed)). Details: 10 µM unless noted.

Row | Compound | growth
1 | c1coc(-c2c3ccc(=[N+]4CCCCC4)cc-3oc3cc(N4CCCCC4)ccc23)c1 | -88.6% (active)
2 | O=S(=O)(NCCCNc1nccc(-c2[nH]c(-c3ccccc3)nc2-c2ccc(Cl)c(O)c2)n1)c1cccc2ccccc12 | 36.7%
3 | COc1ccc(-c2nc3sccn3c2/C=C/C(=O)c2cc(F)cc(F)c2)cc1 | 85.8%
4 | CCOC(=O)c1cn2c3c(cccc3c1=O)C(=O)/C(=C/c1cccc(Cl)c1Cl)C2 | 106%
5 | CCn1c2ccccc2c2ccc(C(C)=O)cc21 | 104%
6 | N#Cc1c(-c2ccc(O)cc2)c2c(N)nn(-c3ccccc3)c2[nH]c1=O | 111%
7 | CCN(CC)CC(O)CNc1c2ccc(Cl)cc2nc2ccc(OC)cc12 (stereo not given) | -48.3% (active)
8 | O=C1Nc2ccccc2/C1=C/c1ccc(COCC2CO2)n1-c1ccc(O)cc1 (stereo not given) | 95.9%
9 | Cc1cc(=O)oc2cc(OCCCOc3ccc(/C=C/C(=O)Nc4ccc(Cl)cc4)cc3)ccc12 | 73.9%
10 | Cc1ccc(NC2=C(Cl)C(=O)c3nc(C)ccc3C2=O)cc1 | -81.9% (active)
11 | COCCOCCOCc1n(Cc2ccc3ccccc3c2)c2ccccc2[n+]1Cc1ccc2ccccc2c1 | -20.6% (active)
12 | C[C@]12CC[C@@H]3c4cc(OC(F)F)c(OS(N)(=O)=O)cc4CC[C@H]3[C@@H]1CC[C@@H]2OS(N)(=O)=O | 11.9%
13 | O=C(C1CCC1)N1N=C(c2ccc(-n3ccc(C(F)(F)F)n3)cc2)CC1c1ccc[nH]1 (stereo not given) | 106%
14 | Cc1ccc(-c2nc(/C=C3/C(=O)Nc4ccccc43)c3ccccn23)cc1 | 69.6%
15 | C=C1C(=O)O[C@H]2[C@H]1CC/C(COC(=O)/C=C\C(=O)NCc1ccc(Cn3c(=O)sn(-c4ccc(C#N)cc4)c3=O)cc1)=C\CC[C@@]1(C)O[C@@H]21 | -87.6% (active)
16 | CCCCNc1ccc(-c2ccc(NCCCC)cc2)cc1 | 29.9%
17 | CN1CCN(Cc2ccc(NC(=O)c3[nH]ncc3Nc3ncnc4[nH]ccc34)cc2)CC1 | -51.8% (active)
18 | NS(=O)(=O)c1ccc(N2N=C(c3ccccc3)CCC2=O)cc1 | 96.3%
19 | CCOC(=O)c1cc2cccc(OC)c2oc1=O | 108%
20 | Cc1ccc(C)c(S(=O)(=O)NC2c3ccccc3Oc3ccccc32)c1 | 85%

Row | Compound | growth
21 | Cn1c(COC(=O)NCCn2ccnc2)nc2c(N3CCOCC3)nc(-c3ccccc3)nc21 | -64.1% (active)
22 | CC(C)N=C(N)/N=C(\N)Nc1ccc2ccc3ccccc3c2c1 | -91.1% (active)
23 | C#Cc1ccc(-n2c(/C=C/c3ccc(O)cc3)nc3ncccc3c2=O)cc1 | -10.6% (active)
24 | COC(=O)[C@]1(C)CCC[C@]2(C)[C@H]3C[C@H]4C(C(C)C)=C[C@]3(CC[C@H]21)[C@H]1[C@@H]4[C@@H](OCCC#N)CC[C@@H]1OCCC#N | -6.32% (active)
25 | CCCCCCCCNc1cccc2c1C(=O)c1ccccc1C2=O | 95.4%
26 | O=C(NCCc1ccc(O)c(O)c1)C12CC3CC(CC(C3)C1)C2 | 87.4%
27 | CCC(CO)Nc1nc2ccc(Cl)cc2c2ccccc12 (stereo not given) | 33%
28 | OCC12CCCC(CO)(COC1)C2O (stereo not given) | 109%
29 | COc1ccc(-c2nc(-c3nc4cc(Cl)c(Cl)cc4[nH]3)c3ccccn23)cc1 | 66.6%
30 | Cc1cc(N/N=C/c2nc(-c3ccc(Cl)cc3)oc2C)c2cc(Br)ccc2n1 | -36.6% (active)
31 | O=Cc1cc2ccccc2nc1Nc1nccs1 | 57.2%
32 | N#Cc1c(NC(=O)c2ccccc2I)sc2c1CCCC2 | 50%
33 | O=S(=O)(NCCNc1nccc(-c2c(-c3cccc(O)c3)nc3occn23)n1)c1ccc(Br)cc1 | 26.6%
34 | COc1ccc(-c2n[nH]c(=O)c3nc(NC(=S)Nc4ccc(Oc5ccccc5)cc4)sc23)cc1 | 98%
35 | NS(=O)(=O)c1ccc(CCn2c(-c3ccc(C(=O)O)cc3)nc(-c3ccccc3)c2-c2ccccc2)cc1 | 112%
36 | COc1cc2cc(Oc3ccc(NC(=O)Nc4ccc(C(F)(F)F)cc4)cc3)c(C)nc2cc1OC | 40.1%
37 | CCOC(=O)c1ccc2c(c1)[n+](=O)c(C(=O)C1CCCS1)c(C(F)(F)F)n2[O-] (stereo not given) | -80.5% (active)
38 | COC(=O)c1sccc1-c1cc(O)c(C(=O)Nc2ccccc2)s1 | 85.4%
39 | Cc1cc2[nH]c(=O)c3c4ncccc4cn3c2cc1C | 23.2%
40 | CCN1CCCC(Nc2cc(C)nc(/N=C(/N)Nc3ccc(Cl)c(Cl)c3)n2)C1 (stereo not given) | -83.3% (active)
